What all share (experiment): qHTS profiling for inhibitors of Plasmodium falciparum proliferation (AID 504749); further: nearly all actives have a fitted effect of over 60% in size
Common to all, as to conditions: P. falciparum in erythrocytes, SYBR Green DNA, 72 h; series mostly up to 28.7 µM
On the technique in general: Quantitative high-throughput screening tests each substance at several concentrations.

The test system of one experiment is CP335. Summed up: (§1)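 Quantitative HTS: compounds pinned into medium, infected erythrocytes added (0.3% parasitemia, 2.5% hematocrit), 72 h culture at 37 C under 5% CO2. Saponin/Triton lysis with SYBR Green I, overnight RT, then fluorescence read.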
In a further experiment the test system is DIV14. The essentials:
as §1

The test system of the next experiment is DIV17. Summed up: as §1
The subject of another experiment is DIV30. Summed up:
as §1

Another experiment concerns Dd2. The essentials:
as §1

For the next experiment, the system named is ECU. Summed up: as §1
For a further experiment, the system named is FAB9. Summed up:
as §1

Another experiment has as its system GB4. Summed up:
as §1

The test system of the next experiment is HB3. The essentials: as §1
The test system of the next experiment is DFO2036. Summed up: as §1

The results in this text go back to PubChem BioAssay (NCATS).

Records with an inconclusive call do not appear. Calls of active or inactive are those of the source. The call rests on the fitted dose curve; in most records, active means well fitted inhibition curve with a large enough effect; inconclusive means small, poorly fitted or top-dose-only effect; inactive means flat fitted curve, though single readings scatter.
Potency means the concentration at half of the fitted maximal effect.

`Cn1c(=O)c2[nH]c(Br)nc2n(C)c1=O`: the Potency entry in the experiment on CP335, in the experiment with DIV14, in the experiment on DIV17, with DIV30, with Dd2 and in the experiment on ECU was “inactive” throughout. Besides, the Potency result in the experiment with FAB9, in the experiment on GB4 and with HB3 was “inactive” in each case.
Turning to `Oc1ccc(Cl)cc1Cc1cc(Cl)ccc1O`, the Potency result with CP335, with DFO2036, with Dd2, in the experiment on FAB9 and with HB3 was “inactive” throughout.
As to `CC(=O)Nc1ncc([N+](=O)[O-])s1`, the Potency entry with CP335, in the experiment with DFO2036, with DIV14, with DIV30, in the experiment on Dd2 and in the experiment with ECU was “inactive” throughout. The Potency entry with FAB9, in the experiment with GB4 and in the experiment with HB3 was “inactive” each time.
As to `NC(N)=NCc1cccc(I)c1`, the Potency entry in the experiment on DFO2036, with DIV14, with DIV17, in the experiment with DIV30, in the experiment with Dd2 and in the experiment on ECU was “inactive” throughout. Further, the Potency entry in the experiment on FAB9, with GB4 and in the experiment on HB3 was “inactive” throughout.
`Clc1cccc(C(c2ccc3nc[nH]c3c2)n2ccnc2)c1` (centres undefined): the Potency in the experiment on DFO2036 was 10 µM (active); in the experiment on DIV14 it was 15.1 µM (active); in the experiment with DIV17, 13.5 µM (active); in the experiment with DIV30, 12 µM (active); in the experiment with ECU, 3.16 µM (active); with GB4, 12 µM (active).
`CCCCC(CC)COC(=O)c1ccc(N(C)C)cc1` (centres undefined): the Potency entry with CP335, in the experiment on DFO2036, in the experiment on DIV17, in the experiment on DIV30, in the experiment with Dd2 and in the experiment on ECU was “inactive” each time. Further, the Potency result with FAB9, in the experiment with GB4 and in the experiment with HB3 was “inactive” each time.
`O=C(CCN1CCN2CCCC2C1)N1c2ccccc2Sc2ccc(Cl)cc21` (centres undefined): the Potency entry with DFO2036, with FAB9 and in the experiment with HB3 was “inactive” throughout. The Potency with DIV14 is 4.26 µM (active); with DIV17, 5.36 µM (active); in the experiment with Dd2 it was 6.31 µM (active); in the experiment with ECU it was 14.1 µM (active).
With `CN(CCCN1c2ccccc2CCc2ccccc21)CC(=O)c1ccc(Cl)cc1`, the Potency with CP335 was 13.5 µM (active); with DIV14, 4.26 µM (active); in the experiment on DIV17 it was 4.78 µM (active); with Dd2, 7.08 µM (active); with ECU, 10 µM (active); in the experiment on HB3, 12.6 µM (active). Moreover, the Potency result with FAB9 was “inactive”.
On to `C/C=C/c1ccc(O)c(OC)c1`, for which the Potency result in the experiment on CP335, in the experiment with DFO2036, in the experiment with DIV17, in the experiment on Dd2, in the experiment on ECU and in the experiment on FAB9 was “inactive” in each case. The Potency entry with GB4 and with HB3 was “inactive” throughout.
Turning to `NCc1ccccc1Sc1ccccc1CO`, the Potency entry with DFO2036, in the experiment on ECU, in the experiment with FAB9 and in the experiment with HB3 was “inactive” in each case. In addition, the Potency with DIV14 is 13.5 µM (active); with Dd2, 10 µM (active).
In the case of `CC(C)NCC(O)c1ccc2ccccc2c1` (centres undefined), the Potency was 12 µM (active) in the experiment with CP335; 6.75 µM (active) in the experiment with DIV14; 6.75 µM (active) in the experiment with DIV17; 12 µM (active) in the experiment with DIV30; 7.08 µM (active) in the experiment on Dd2; 3.98 µM (active) with ECU. The Potency with GB4 is 6.75 µM (active); in the experiment on HB3, 12.6 µM (active).
As for `c1ccc(CC2=NCCN2)cc1`, the Potency entry in the experiment on DFO2036, in the experiment with DIV14, in the experiment on DIV17, in the experiment on DIV30, in the experiment on Dd2 and in the experiment on ECU was “inactive” each time. Besides, the Potency entry in the experiment on FAB9, with GB4 and with HB3 was “inactive” in each case.
On to `CN(Cc1ccc(C(C)(C)C)cc1)Cc1cccc2ccccc12`, for which the Potency entry with DFO2036, in the experiment with DIV17, in the experiment with DIV30, with ECU, with FAB9 and with GB4 was “inactive” throughout.
Regarding `Cc1cc(-c2ccccc2)nnc1NCCN1CCOCC1`, the Potency entry in the experiment on CP335, in the experiment with DFO2036, in the experiment with FAB9, in the experiment on GB4 and in the experiment with HB3 was “inactive” throughout. Further, the Potency with DIV17 is 8.49 µM (active).
In the case of `Cc1ncc(CO)c(C=O)c1O`, the Potency entry in the experiment with CP335, with DFO2036, in the experiment on Dd2, in the experiment with ECU, in the experiment with FAB9 and with HB3 was “inactive” each time.
Take `O=C(c1ccc(F)cc1)C1CCN(CCn2c(=S)[nH]c3ccccc3c2=O)CC1`: the Potency is 5.62 µM (active) with DFO2036; 13.5 µM (active) in the experiment with DIV17; 12 µM (active) with DIV30; 11.2 µM (active) with Dd2; 4.47 µM (active) in the experiment on ECU; 12 µM (active) in the experiment with GB4. The Potency in the experiment on HB3 was 11.2 µM (active).
As to `O=C(Nc1ccc([N+](=O)[O-])cc1)Nc1ccc([N+](=O)[O-])cc1`, the Potency in the experiment on CP335 is 4.78 µM (active). Besides, the Potency result with DFO2036, in the experiment with DIV17, with DIV30, with ECU, in the experiment with FAB9 and in the experiment with GB4 was “inactive” each time.
For the compound `CN1CCc2cccc3c2[C@H]1Cc1ccc(O)c(O)c1-3`, the Potency in the experiment with CP335 is 3.79 µM (active); in the experiment with DIV14 it was 7.57 µM (active); in the experiment with DIV17, 7.57 µM (active); in the experiment on GB4, 7.57 µM (active); with HB3 it was 11.2 µM (active). Also, the Potency result with Dd2 is “inactive”.
As for `C[N+]1(CC2COC(c3ccccc3)(C3CCCCC3)O2)CCCCC1` (centres undefined), the Potency in the experiment with DFO2036 was 7.94 µM (active); in the experiment with DIV14, 6.01 µM (active); with DIV17 it was 6.01 µM (active); in the experiment on DIV30 it was 6.75 µM (active); with Dd2, 7.08 µM (active); with ECU, 4.47 µM (active). Further, the Potency was 3.16 µM (active) in the experiment on FAB9, 3.38 µM (active) in the experiment on GB4 and 4.47 µM (active) with HB3.
